From PubChem
NOD2-RIPK2 inh: inhibitors of human NOD2-RIPK2 interaction | O43353 | CHO BLA complementation NOD2-RIPK2, CCF4 ratio | inhibition, % at 4.98 µM | 360,000 compounds, 0.38% hits; in the data active = inhibition above about 21%;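 note: 0% = vehicle only and 100% = reference blocker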
TLR9-MyD88 inh: inhibitors of human TLR9-MyD88 binding. Q9NR96+Q99836. CHO BLA complementation TLR9-MyD88, CCF4 FRET ratio. inhibition, % at 4.98 µM. 340,000 compounds, 0.21% hits. AID 504734;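 active = inhibition above the mean over all tested compounds plus 3 SD, cut at about 21% in these data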;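 note: 0% = DMSO only wells and 100% = clavulanate BLA inhibitor control wells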
m5-HT2A agonist: mouse HTR2A agonism via beta-arrestin recruitment; P35363; CHO-K1 mHTR2A beta-arrestin complementation, luminescence; percent of 30 µM serotonin response; activation, % at 7.6 µM; 360,000 compounds, 0.66% hits; AID 624169;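 active = activation above a run cutoff, the mean activation of all tested compounds plus 3 SD, cut at about 14% in these data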;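 note: 0% = plate median of compound wells and 100% = 30 µM serotonin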
CRFBP-R2 block: blocks CRF-induced signaling of the CRF-BP/CRF-R2 complex; HEK293 CRF-R2/CRF-BP, CRF-induced calcium fluorescence; inhibition, % at 11.8 µM; 350,000 compounds, 0.59% hits;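 active = inhibition of the ligand-induced calcium signal above about 50% at the single tested concentration, limit read from the data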
TLR4 MyD88 comp: blocks binding of human TLR4 to MyD88; HeLa CL3-4 TLR4/MyD88 BLA complementation, FRET ratio; AID 861; inhibition, % at 8.4 µM; 200,000 compounds, 0.18% hits; in the data active = inhibition above about 25%;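 note: 0% = vehicle and 100% = reference inhibitor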
ABHD5-PLIN5 inh: inhibitors of human ABHD5-perilipin-5 interaction. inhibition, % at 4 µM. Q00G26+Q8WTS1. 360,000 compounds, 0.78% hits. Split G. princeps luciferase complementation, luminescence, 4 h;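 active = inhibition above the mean inhibition across every tested compound plus 3 SD, cut at about 22% in these data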;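 note: 0% = DMSO only wells and the 100% control is not disclosed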
Starred values were filed as active, the others as inactive. Compounds with a hit are over-represented: about 2.4% of the library has one in this group of screens.

For CN(C)c1ccc(-c2csc(C(C)(O)c3cccc(F)c3)n2)cc1 (stereo not drawn) the results were NOD2-RIPK2 inh -2, m5-HT2A agonist 9 and ABHD5-PLIN5 inh -10.
Screening COc1cc(C(=O)NC2CC(C)(C)Cc3c2cnn3-c2ccccc2)cc(OC)c1OC (stereo not drawn) returned NOD2-RIPK2 inh -5, TLR9-MyD88 inh 6, m5-HT2A agonist -2, CRFBP-R2 block 57* and ABHD5-PLIN5 inh 2.
`N/C(=N\OC(=O)c1ccncc1)c1cccc([N+](=O)[O-])c1` gave NOD2-RIPK2 inh 5, TLR9-MyD88 inh -8, m5-HT2A agonist -1, CRFBP-R2 block 0 and ABHD5-PLIN5 inh 4.
O=C(O)c1ccccc1NS(=O)(=O)c1ccc2c(c1)OCCO2 was read as NOD2-RIPK2 inh -5, TLR9-MyD88 inh -5, m5-HT2A agonist 0, CRFBP-R2 block 57*, TLR4 MyD88 comp 0 and ABHD5-PLIN5 inh 4.
`CC1CN(C(c2ccco2)c2sc3ncnn3c2O)CC(C)O1` (stereo not drawn) gave NOD2-RIPK2 inh -3, TLR9-MyD88 inh -1, m5-HT2A agonist 3, CRFBP-R2 block 82*, TLR4 MyD88 comp -6 and ABHD5-PLIN5 inh 2.
`O=[N+]([O-])c1cccc(S(=O)(=O)Nc2nc3ccccc3nc2Nc2cccc(S(=O)(=O)N3CCCCC3)c2)c1` gave NOD2-RIPK2 inh -21, TLR9-MyD88 inh 5, m5-HT2A agonist 6, CRFBP-R2 block 90*, TLR4 MyD88 comp 0 and ABHD5-PLIN5 inh 4.
COc1ccc(CCNC(=O)c2ccc3nc(-c4ccco4)c(-c4ccco4)nc3c2)cc1OC was read as NOD2-RIPK2 inh -4, TLR9-MyD88 inh 0, m5-HT2A agonist -2, CRFBP-R2 block -3, TLR4 MyD88 comp -1 and ABHD5-PLIN5 inh 34*.
Screening CCOc1cc(/C=N/NC(=O)c2ccc(CN3CCOCC3)cc2)ccc1OC returned NOD2-RIPK2 inh 2, TLR9-MyD88 inh -4, m5-HT2A agonist 4, CRFBP-R2 block 11, TLR4 MyD88 comp 6 and ABHD5-PLIN5 inh 2.
For CCC(=O)NCCc1cc2ccc(C)c(C)c2[nH]c1=O the results were NOD2-RIPK2 inh 0, TLR9-MyD88 inh -4, m5-HT2A agonist 5, CRFBP-R2 block 8, TLR4 MyD88 comp -15 and ABHD5-PLIN5 inh 1.
CCOc1ccccc1N=C1SC(CC(=O)Nc2ccc(OC)cc2OC)C(=O)N1CCC1=CCCCC1 (stereo not drawn) was read as NOD2-RIPK2 inh -8, TLR9-MyD88 inh -2, m5-HT2A agonist 2, CRFBP-R2 block 57*, TLR4 MyD88 comp -4 and ABHD5-PLIN5 inh -10.
`CNC(=S)NCCc1c[nH]c2ccc(OC)cc12` gave NOD2-RIPK2 inh -2, TLR9-MyD88 inh 1, m5-HT2A agonist -1, CRFBP-R2 block 2, TLR4 MyD88 comp 5 and ABHD5-PLIN5 inh -7.
O=C(CNc1ccccc1)N/N=C/c1ccc([N+](=O)[O-])o1 was read as NOD2-RIPK2 inh -1, TLR9-MyD88 inh 6, m5-HT2A agonist 2, CRFBP-R2 block 85*, TLR4 MyD88 comp 0 and ABHD5-PLIN5 inh -5.
`O=C(O)c1nn(CC(=O)N2CCCCCC2)c(=O)c2ccccc12` gave NOD2-RIPK2 inh 2, TLR9-MyD88 inh 14, m5-HT2A agonist 1, CRFBP-R2 block -5, TLR4 MyD88 comp 11 and ABHD5-PLIN5 inh 0.
`COC(=O)C1C(=O)NC(SC)=C(C#N)C1c1ccccc1` (stereo not drawn) gave NOD2-RIPK2 inh 0, TLR9-MyD88 inh -10, m5-HT2A agonist 2, CRFBP-R2 block -8, TLR4 MyD88 comp 1 and ABHD5-PLIN5 inh 1.
For Cc1ccc(-c2nnn3c2nc(Cl)c2ccccc23)cc1 the results were NOD2-RIPK2 inh 1, TLR9-MyD88 inh -6, m5-HT2A agonist -2, CRFBP-R2 block -26, TLR4 MyD88 comp 24 and ABHD5-PLIN5 inh -1.
`Cc1ccccc1S(=O)(=O)N1[C@@H](c2ccc(Br)cc2)C(C(=O)O)=CC[C@H]1c1ccc(Cl)cc1` gave NOD2-RIPK2 inh -8, TLR9-MyD88 inh -9, m5-HT2A agonist 22*, CRFBP-R2 block 35 and ABHD5-PLIN5 inh -7.
`COc1ccc2c(c1OC)C(=O)OC2Nc1nc(-c2ccc([N+](=O)[O-])cc2)cs1` (stereo not drawn) gave NOD2-RIPK2 inh 3, TLR9-MyD88 inh 8, m5-HT2A agonist -2, CRFBP-R2 block 18 and ABHD5-PLIN5 inh 5.
Screening O=C1C=CN(C2OC(CO)C(O)C2O)C(=O)C1 (stereo not drawn) returned NOD2-RIPK2 inh -7, TLR9-MyD88 inh 0, m5-HT2A agonist 3, CRFBP-R2 block -10 and ABHD5-PLIN5 inh -10.
`N#Cc1cccc(C(c2nnnn2C2CCCC2)N2CCCCCC2)c1` (stereo not drawn) gave NOD2-RIPK2 inh -8, TLR9-MyD88 inh 1, m5-HT2A agonist -5, CRFBP-R2 block 53*, TLR4 MyD88 comp 3 and ABHD5-PLIN5 inh 0.
For COc1ccc(N2CCN(CCCNC(=O)C(=O)c3c(C)[nH]c4ccccc34)CC2)cc1 the results were NOD2-RIPK2 inh -15, TLR9-MyD88 inh 14, m5-HT2A agonist -10, CRFBP-R2 block 62* and ABHD5-PLIN5 inh -2.
O=C1/C(=C\c2cc(Br)cc(Br)c2O)SC(=S)N1Cc1ccccc1 was read as NOD2-RIPK2 inh -14, TLR9-MyD88 inh -10, m5-HT2A agonist -2, CRFBP-R2 block 64* and ABHD5-PLIN5 inh -3.
O=[N+]([O-])c1ccc(N2CCOCC2)cc1NCc1ccccc1 was read as NOD2-RIPK2 inh -6, TLR9-MyD88 inh 1, m5-HT2A agonist -1, CRFBP-R2 block 64*, TLR4 MyD88 comp -2 and ABHD5-PLIN5 inh 4.
`O=C(Nc1cc(Cl)cc2c1-c1ccc(Cl)cc1C2O)C(Cl)Cl` (stereo not drawn) gave NOD2-RIPK2 inh 3, TLR9-MyD88 inh -13, m5-HT2A agonist 6, CRFBP-R2 block 2 and ABHD5-PLIN5 inh 7.
For CC(C)Nc1nc(Cl)nc(N(C#N)CN2C(=O)c3ccccc3S2(=O)=O)n1 the results were NOD2-RIPK2 inh 0, TLR9-MyD88 inh -12, m5-HT2A agonist -9, CRFBP-R2 block 8 and ABHD5-PLIN5 inh 19.
For COc1ccccc1C(=O)Nc1nc2cc3c(cc2s1)OCCO3 the results were NOD2-RIPK2 inh 1, TLR9-MyD88 inh 8, m5-HT2A agonist 23*, CRFBP-R2 block 5, TLR4 MyD88 comp -6 and ABHD5-PLIN5 inh -4.
CCCCn1c(NC(=O)c2ccc(Br)o2)c(S(=O)(=O)c2ccccc2)c2nc3ccccc3nc21 was read as NOD2-RIPK2 inh -5, TLR9-MyD88 inh -6, m5-HT2A agonist 4, CRFBP-R2 block 78*, TLR4 MyD88 comp 7 and ABHD5-PLIN5 inh -11.
Screening CC(=O)NC(C)(c1ccccc1)c1nc(-c2cnc3ccccc3c2)cs1 (stereo not drawn) returned NOD2-RIPK2 inh 4, m5-HT2A agonist -1 and ABHD5-PLIN5 inh 2.
Cc1ccc2[nH]c(-c3ccccc3)c(CN3CCN(C)CC3)c(=O)c2c1 was read as NOD2-RIPK2 inh -3, TLR9-MyD88 inh 10, m5-HT2A agonist 4, CRFBP-R2 block 12, TLR4 MyD88 comp 10 and ABHD5-PLIN5 inh 10.
Screening COc1ccc(C(=O)Nc2ccc(-c3ccc(C)o3)cc2)cc1S(=O)(=O)N1CCOCC1 returned NOD2-RIPK2 inh 7, TLR9-MyD88 inh -7, m5-HT2A agonist -4, CRFBP-R2 block -28, TLR4 MyD88 comp -2 and ABHD5-PLIN5 inh 22*.
